“And” between values parts separate entries of the source, which are not always exact repeats. Equal entries are not always repeated. About 83,000 compounds went through this panel and 20% of them were active in at least one assay; those are over-represented in the sample as a whole.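 Activity criterion: percent growth below 10, measured after cells in 96-well plates were exposed to a single compound concentration for 48 hours.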 The source made the active and inactive calls.
Assays:
Assay in all cases: NCI-60 one-dose screen, 48 h (100 = growth as untreated, 0 = no growth, -100 = all killed)
Conditions in all cases: 10 µM unless noted
SK-MEL-2 melanoma = system: SK-MEL-2 melanoma
SN12C renal = system: SN12C renal
UO-31 renal = system: UO-31 renal
CAKI-1 renal = system: CAKI-1 renal
A498 renal = system: A498 renal
HL-60(TB) leukemia = system: HL-60(TB) leukemia
CCRF-CEM leukemia = system: CCRF-CEM leukemia
TK-10 renal = system: TK-10 renal
ACHN renal = system: ACHN renal
EKVX NSCLC = system: EKVX NSCLC

## CC1(C)N=C(N)N=C(N)N1c1ccc(CCC(=O)Nc2ccc(S(=O)(=O)F)cc2)cc1
SK-MEL-2 melanoma
  growth: 50.4% (inactive)
SN12C renal
  growth: 33.4% (inactive)
UO-31 renal
  growth: 82.3% (inactive)
CAKI-1 renal
  growth: 28.8% (inactive)
A498 renal
  growth: 60.3% (inactive)
HL-60(TB) leukemia
  growth: 18.8% (inactive)
CCRF-CEM leukemia
  growth: 18.9% (inactive)

## O=c1c2ccccc2nc(-c2ccccc2Cl)n1-c1nnc(C(F)(F)F)s1
SN12C renal
  growth: 21.9% (inactive)
UO-31 renal
  growth: 19.4% (inactive)
TK-10 renal
  growth: 42% (inactive)
ACHN renal
  growth: 51.8% (inactive)
CAKI-1 renal
  growth: 3.51% (active)
A498 renal
  growth: -7.82% (active)
HL-60(TB) leukemia
  growth: 1.24% (active)
CCRF-CEM leukemia
  growth: 7.41% (active)

## O=[N+]([O-])c1c(Cl)cc(Cl)c([N+](=O)[O-])c1Cl
SK-MEL-2 melanoma
  growth: 112% (inactive)
SN12C renal
  growth: 108% (inactive)
TK-10 renal
  growth: 112% (inactive)
ACHN renal
  growth: 103% (inactive)
A498 renal
  growth: 111% (inactive)
HL-60(TB) leukemia
  growth: 85.2% (inactive)
CCRF-CEM leukemia
  growth: 53.5% (inactive)

## O=C(O)C(Br)CBr (configuration not stated)
SK-MEL-2 melanoma
  growth: 85.1% (inactive)
SN12C renal
  growth: 98% (inactive)
UO-31 renal
  growth: 89.4% (inactive)
ACHN renal
  growth: 97.4% (inactive)
CAKI-1 renal
  growth: 101% (inactive)
A498 renal
  growth: 107% (inactive)
CCRF-CEM leukemia
  growth: 96.3% (inactive)

## Cc1ccc(C(=O)O[C@H](C(=O)O)[C@H](OC(=O)c2ccc(C)cc2)C(=O)O)cc1
SN12C renal
  growth: 102% (inactive)
TK-10 renal
  growth: 105% (inactive)
ACHN renal
  growth: 106% (inactive)
CAKI-1 renal
  growth: 102% (inactive)
A498 renal
  growth: 120% (inactive)
HL-60(TB) leukemia
  growth: 95.4% (inactive)

## O=S(=O)(O)c1ccc(Cl)cc1
HL-60(TB) leukemia
  growth: 89.1% (inactive)

## OC[C@@H](O)[C@@H](O)CO
HL-60(TB) leukemia
  growth: 92.4% (inactive)

## CCOC(=O)C1C(c2ccco2)C2(C#N)C(=N)OC1(C)C2(C#N)C#N (configuration not stated)
TK-10 renal
  growth: 83.8% [100 µM] (inactive) and 19.2% [100 µM] (inactive)

## NNC(=S)N/N=C(\C(=O)Nc1cccc(O)c1)C1C(=O)NC(=S)NC1=O
TK-10 renal
  growth: 132% [100 µM] (inactive) and 93% [100 µM] (inactive)

## c1ccc2nc(-c3ccc4ccccc4n3)ccc2c1
HL-60(TB) leukemia
  growth: 101% (inactive)

## CCCC[C@@H]1CCN2C[C@@H](O)[C@@H](O)[C@@H]2[C@H]1O
TK-10 renal
  growth: 113% [100 µM] (inactive) and 98.7% [100 µM] (inactive)

## Nc1cccnc1
EKVX NSCLC
  growth: 115% (inactive)
SN12C renal
  growth: 102% (inactive)
TK-10 renal
  growth: 102% (inactive)
ACHN renal
  growth: 113% (inactive)
CAKI-1 renal
  growth: 104% (inactive)
A498 renal
  growth: 112% (inactive)
HL-60(TB) leukemia
  growth: 106% (inactive)
CCRF-CEM leukemia
  growth: 98.7% (inactive)

## CC1(C)CN=C(NN=C(/C=C/c2ccc(C(F)(F)F)cc2)/C=C/c2ccc(C(F)(F)F)cc2)NC1
SN12C renal
  growth: -74.3% (active)
UO-31 renal
  growth: 8.51% (active)
TK-10 renal
  growth: -17.9% (active)
ACHN renal
  growth: -84.2% (active)
CAKI-1 renal
  growth: -76.9% (active)
HL-60(TB) leukemia
  growth: -59.7% (active)
CCRF-CEM leukemia
  growth: -24.9% (active)

## CCCCOC(N)=O
SK-MEL-2 melanoma
  growth: 113% (inactive)
SN12C renal
  growth: 103% (inactive)
UO-31 renal
  growth: 89.1% (inactive)
ACHN renal
  growth: 111% (inactive)
CAKI-1 renal
  growth: 103% (inactive)
A498 renal
  growth: 125% (inactive)
CCRF-CEM leukemia
  growth: 102% (inactive)

## CN(N)/N=N/c1nc[nH]c1[N+](=O)[O-]
TK-10 renal
  growth: 79.1% [100 µM] (inactive) and 9.85% [100 µM] (active)

## C=C1C(=O)OC2/C=C(\C)CC/C=C(/C)CC(OC(=O)/C(=C/CO)CO)C12 (configuration not stated)
TK-10 renal
  growth: -78.7% [100 µM] (active) and -88.5% [100 µM] (active)

## Nc1ccc(S(=O)(=O)F)cc1
EKVX NSCLC
  growth: 112% (inactive)
SN12C renal
  growth: 105% (inactive)
UO-31 renal
  growth: 86.3% (inactive)
TK-10 renal
  growth: 92.7% (inactive)
ACHN renal
  growth: 109% (inactive)
CAKI-1 renal
  growth: 101% (inactive)
A498 renal
  growth: 94.8% (inactive)
HL-60(TB) leukemia
  growth: 91.9% (inactive)

## N#Cc1ccc(Cl)cc1
EKVX NSCLC
  growth: 117% (inactive)
SN12C renal
  growth: 107% (inactive)
UO-31 renal
  growth: 94.6% (inactive)
TK-10 renal
  growth: 60.3% (inactive)
ACHN renal
  growth: 102% (inactive)
CAKI-1 renal
  growth: 111% (inactive)
HL-60(TB) leukemia
  growth: 83.9% (inactive)
CCRF-CEM leukemia
  growth: 99.5% (inactive)

## Cc1ccc(NC(=O)c2cc3ccccc3cc2O)c(C)c1
HL-60(TB) leukemia
  growth: 54.3% (inactive)

## Oc1ccccc1C=NCCN=Cc1ccccc1O
SK-MEL-2 melanoma
  growth: 106% (inactive)
SN12C renal
  growth: 102% (inactive)
ACHN renal
  growth: 103% (inactive)
CAKI-1 renal
  growth: 102% (inactive)
A498 renal
  growth: 77.9% (inactive)
HL-60(TB) leukemia
  growth: 115% (inactive)

## ClCc1ccc(Cl)c(Cl)c1
SN12C renal
  growth: 97.9% (inactive)
UO-31 renal
  growth: 91.2% (inactive)
CAKI-1 renal
  growth: 109% (inactive)
A498 renal
  growth: 95.5% (inactive)
HL-60(TB) leukemia
  growth: 105% (inactive)
CCRF-CEM leukemia
  growth: 96.3% (inactive)

## O=C(NC(Cl)=C(Cl)Cl)P(=O)(c1ccccc1)c1ccccc1
SN12C renal
  growth: 107% (inactive)
UO-31 renal
  growth: 95.8% (inactive)
TK-10 renal
  growth: 118% (inactive)
ACHN renal
  growth: 112% (inactive)
CAKI-1 renal
  growth: 85.7% (inactive)
A498 renal
  growth: 102% (inactive)
HL-60(TB) leukemia
  growth: 110% (inactive)
CCRF-CEM leukemia
  growth: 98.6% (inactive)

## CC1CCNC(C)C1 (configuration not stated)
HL-60(TB) leukemia
  growth: 113% (inactive)

## N#CC(C#N)=C(C#N)C#N
SN12C renal
  growth: 110% (inactive)
UO-31 renal
  growth: 90.9% (inactive)
ACHN renal
  growth: 94.8% (inactive)
CAKI-1 renal
  growth: 125% (inactive)
A498 renal
  growth: 110% (inactive)
HL-60(TB) leukemia
  growth: 107% (inactive)

## O=S(OO)c1cc(Cl)c(O)c(Cl)c1 (configuration not stated)
SK-MEL-2 melanoma
  growth: 110% (inactive)
SN12C renal
  growth: 101% (inactive)
TK-10 renal
  growth: 100% (inactive)
ACHN renal
  growth: 100% (inactive)
CAKI-1 renal
  growth: 91.3% (inactive)
A498 renal
  growth: 82.5% (inactive)
HL-60(TB) leukemia
  growth: 103% (inactive)
CCRF-CEM leukemia
  growth: 91% (inactive)

## O=S(=O)(F)c1cccc(Cl)c1C[P+](c1ccccc1)(c1ccccc1)c1ccccc1
SK-MEL-2 melanoma
  growth: 97.1% (inactive)
SN12C renal
  growth: 102% (inactive)
TK-10 renal
  growth: 116% (inactive)
ACHN renal
  growth: 97.7% (inactive)
CAKI-1 renal
  growth: 94.4% (inactive)
A498 renal
  growth: 122% (inactive)
HL-60(TB) leukemia
  growth: 98.9% (inactive)

## COc1cc(C=C2C(=O)NC(=O)NC2=O)ccc1O
EKVX NSCLC
  growth: 153% (inactive)
SN12C renal
  growth: 96.5% (inactive)
TK-10 renal
  growth: 127% (inactive)
ACHN renal
  growth: 101% (inactive)
A498 renal
  growth: 69% (inactive)
HL-60(TB) leukemia
  growth: 95.6% (inactive)
CCRF-CEM leukemia
  growth: 113% (inactive)

## O=C1C(=C(O)c2ccccc2)C(=O)c2ccccc21
HL-60(TB) leukemia
  growth: 97.6% (inactive)

Reference: PubChem BioAssay (NCI)
